Compound activity from PubChem BioAssay.
D1 agonist – agonists of human D1 dopamine receptor. HEK293 T-REx D1 cells, calcium flux, agonist mode. activation, % at 2 µM. 360,000 tested, 1% active. AID 504660; further: 0% is about no effect
Target sequence (P21728 whole entry, looked up): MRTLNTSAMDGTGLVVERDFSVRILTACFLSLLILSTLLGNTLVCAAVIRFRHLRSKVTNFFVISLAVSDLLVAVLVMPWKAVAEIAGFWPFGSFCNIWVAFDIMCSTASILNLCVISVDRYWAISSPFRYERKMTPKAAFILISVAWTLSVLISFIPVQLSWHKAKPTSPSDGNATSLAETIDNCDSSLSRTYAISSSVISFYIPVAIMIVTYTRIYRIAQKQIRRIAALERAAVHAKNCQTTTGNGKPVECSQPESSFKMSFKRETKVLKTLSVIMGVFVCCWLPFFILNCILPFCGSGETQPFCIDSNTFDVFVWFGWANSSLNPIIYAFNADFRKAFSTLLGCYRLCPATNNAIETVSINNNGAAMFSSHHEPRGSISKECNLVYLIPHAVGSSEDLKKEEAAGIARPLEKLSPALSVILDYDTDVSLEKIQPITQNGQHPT
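Tetracycline-induced HEK293 TREx D1 cells, force-coupled to calcium signalling, were dye-loaded with a no-wash calcium kit. Compound was pin-added after a 10 s baseline. Fluorescence was read kinetically at 1 cycle/s for 180 s, with calcium rises flagged as agonism.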
TRHR enhancer – allosteric enhancers of human TRH receptor; P34981; TRHR cells, fluo-8 calcium fluorescence, EC20 TRH enhancement; enhancement, % at 2 µM; 360,000 tested, 0.66% active; AID 493056; in the data active means enhancement above about 30%; further: 0% is about no effect
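TRHR-expressing cells loaded with fluo-8 calcium dye were read kinetically (ex 480/em 530) during compound addition, then stimulated with an EC20 of TRH (10 nM final). Enhancement of the Gq-mediated intracellular calcium response was scored.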
D1 PAM – enhances dopamine response at the human D1 receptor; P21728; HEK293 TREx D1 cells, calcium flux, dopamine EC20 potentiation; potentiation, % at 10 µM; 360,000 tested, 0.036% active; in the data active means potentiation above about 30%; further: 0% is about no effect
TRHR agonist – activates the human TRH receptor | P34981 | TRHR cells, calcium flux fluo-8, FDSS agonist mode | activation, % at 2 µM | 360,000 tested, 0.18% active | AID 493084; further: 0% is about no effect
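Fluo-8-loaded TRHR cells; 10 s baseline, compound added, kinetic Ca2+ fluorescence read 1/s, agonist mode.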
D1 antagonist – human D1 dopamine receptor antagonism; P21728; HEK293 TREx D1 cells, calcium flux, dopamine EC80; stronger effect = lower value; activity change, negative = inhibition, % at 10 µM; 360,000 tested, 3.2% active; AID 504652; in the data active means activity change below about -30%; further: on the % scale 0 is the no-effect control and ±100 the full control effect
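Cells carrying a force-coupled, tetracycline-inducible human D1 receptor report calcium flux. Each well gets a 10 s baseline, compound with 180 s monitoring, then an EC80 dopamine stimulus with a second 180 s kinetic read.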
* marks the source's active call; other numbers are inactive results; . = no result given; ! = not active in a repeat. Shown are actives, neighbours in structure and some others; about 4.7% of the full set was active somewhere. Unless noted, no stated cut-off is given here; in the data, active means activation above about 30%; inactive means the rest.

SMILES	D1 agonist	TRHR enhancer	D1 PAM	TRHR agonist	D1 antagonist
CCOC(=O)c1ccc(NC(=S)NNC(C)(C)C)cc1	2	10	-2	0	-36*
O=[N+]([O-])c1ccc2nc(NS(=O)(=O)c3ccccc3[N+](=O)[O-])sc2c1	68*	-6	.	6	-39*
CCN1CCOC(=O)C1CC(=O)Nc1ccc(Br)cc1 (configuration not stated)	3	2	-2	-3	0
COc1ccc(OCCCCn2c(CO)nc3ccccc32)cc1	13	-5	-2	0	-53*
Cc1cc(NC(c2nnc(-c3ccccc3)o2)c2ccccc2F)ccc1Br (configuration not stated)	5	-5	-5	0	2
Cc1cc2c(c(=O)n1CCN(C)C)C(c1ccncc1)C(C#N)=C(N)O2 (configuration not stated)	-1	1	-5	1	-9
S=C(NCc1ccc(Cl)cc1)Nc1ccccc1	22	0	-10	0	2
CCCCCCC(C)n1[nH]c(=O)cc1N (configuration not stated)	1	26	-14	0	-32*
CCOc1ccc(N2C(=O)C3C4C=CC(CC4)C3C2=O)c([N+](=O)[O-])c1 (configuration not stated)	0	-3	-5	0	-14
Cc1ccccc1C(=O)Nc1nnc(S(=O)(=O)N(C)Cc2ccc(Cl)cc2)s1	12	43*	0	0	-31*
COc1cc(Cl)c(C)cc1NC(=O)CN(C)Cc1cccc(OC)c1OC	50*	-6	-8	-1	10
CC(=O)N1CCN(C(=O)c2ccc(Cl)c(S(=O)(=O)N3CCc4ccccc43)c2)CC1	0	-9	-6	0	-8
COc1ccc(C)cc1NC(=O)Nc1cccc(-c2noc(C)n2)c1	0	14	-2	0	-14
O=C(CC1N=C2c3ccccc3N=C(SCc3ccccc3F)N2C1=O)NCc1ccc2c(c1)OCO2 (configuration not stated)	1	5	-2	0	14
CCCn1c(=O)c(C(=O)Nc2ncccc2C)c(O)c2ccccc21	49*	-5	0	5	-16
CC1=CC(C)(C)N(C(=O)c2ccc(F)cc2)c2cc3c(cc21)OCO3	72*	5	0	-1	16
COc1ccc(C)cc1NC(=O)CN(C)S(=O)(=O)c1ccc2c(c1)c(=O)n(C)c(=O)n2C	3	-2	-2	0	-30*!
Clc1cccc(-c2ccc(/C=N/n3cnnc3)o2)c1	-1	-5	-4	-1	-33*
Cc1cccc(NS(=O)(=O)c2ccc3[nH]c(=O)ccc3c2)c1C	12	0	-2	0	1
COc1ccc(CC(=O)N(Cc2nc(-c3ccc(C)cc3)no2)C(C)C)cc1	6	0	-5	0	-23
CCC(=O)N1CCc2cc(Br)cc(S(=O)(=O)CCC(=O)Nc3cccc(Cl)c3)c21	1	0	2	0	-1
CN(c1ccc(OCC(=O)OCC(=O)Nc2ccccc2F)cc1)S(=O)(=O)c1cccs1	36*	10	-6	3	-40*
COc1ccc(-c2c(-c3ccccc3OC)oc3ccccc23)cn1	5	-5	2	0	.
Cc1cccc(-n2ccnc2SCC(=O)Nc2cccc3ccccc23)c1	0	-3	-4	-1	1
CCOC(=O)Cc1cc(-c2ccc(F)cc2)nc2ccc3ccccc3c12	9	1	-11	1	-57*
SMILES	D1 agonist	TRHR enhancer	D1 PAM	TRHR agonist	D1 antagonist
Cc1nn(C)c(NC(=O)c2ccccc2Cl)c1Cl	1	-5	-6	0	-38*
Nc1nc(-c2cccs2)c(CC(=O)O)s1	-1	29	10	0	-38*
CCCc1nc2ccccc2n1CCOC	0	-3	-4	0	3
COc1cc(/C=C/C(=O)OCC(=O)Nc2cc(S(=O)(=O)N(C)C)ccc2Cl)ccc1O	7	-2	-3	-2	6
Cn1nnnc1SCCNCc1ccc(OCc2ccc(Cl)cc2)cc1	46*	-4	-1	1	-9
O=C(CSc1nccn1-c1ccc(F)cc1)Nc1ccc(OC(F)(F)F)cc1	0	1	-5	0	-76*
N#CC(C#N)=C1C=CC=CN1/C(=C\c1ccco1)C(=O)c1ccccc1	0	-7	-7	0	-75*
Cc1ccc(NC(=O)c2ccn(C)n2)c(Br)c1	1	2	0	1	-5
CC(C)OC(=O)NCCOC(=O)Nc1cccc(Cl)c1	22	-4	-9	0	-31*
Cc1ccc(-c2nnc(Nc3ccc(C(N)=O)cc3)c3ccccc23)cc1S(=O)(=O)N1CCCCC1	2	-2	1	-2	-21
CCOc1ccc(CCNC(=O)c2cc3c(-c4ccccc4F)nn(C)c3s2)cc1OCC	3	-2	16	0	1
Cc1nn2c(=O)cc(COC(=O)c3ccc(NC(=O)c4cccs4)cc3)nc2s1	2	2	0	-1	11
COc1ccc(CCN2C(=O)N[C@@H](C(C)C)C2=O)cc1	0	4	-3	0	-1
CC(C)(C)c1ccc(-c2nc(C#N)c(NCCCn3ccnc3)o2)cc1	36*	3	-5	0	-5
O=C(Nc1cc(C(F)(F)F)ccc1Cl)c1cc(S(=O)(=O)NCc2ccccc2)ccc1F	-2	-2	-3	0	-71*
COc1ccc(-n2nc(C(=O)N3CCN(c4cccc(C)c4C)CC3)c3c4ccccc4n(C)c3c2=O)cc1Cl	-1	-4	2	0	-1
CN(C)CCOc1ccc2c(c1)Sc1ccccc1CC2=O	11	-5	-12	1	-30*
COC(=O)CNc1nc(Cl)nc(NC2CCCCC2)n1	4	-1	-3	0	-14
O=C(CCC(=O)c1cccs1)OCc1nnc(-c2ccccc2)o1	2	0	-8	-1	-39*
O=C(c1cccc(F)c1)N1CCC(c2c[nH]c3ccccc23)(c2c[nH]c3ccccc23)CC1	2	-6	0	0	6
Oc1ccc(Cl)cc1N=Cc1sc2ccccc2c1Cl	0	-1	-4	1	3
CN1/C(=C/C=C(C#N)C#N)C(C)(C)c2ccccc21	116*	5	12	0	5
CC(Oc1cccc(Cl)c1)C(=O)Nc1ccc(S(=O)(=O)NC2=NCCCCC2)cc1 (configuration not stated)	17	7	2	1	3
COc1ccc(/C(C)=N/N=C2/NC(=O)CC(C(=O)O)S2)cc1F (configuration not stated)	1	-16	-11	0	-31*
CCOC(=O)c1c(C)sc(-c2c(-c3ccc(OC)c(F)c3)[nH]c3c2c(=O)[nH]c(=O)n3C)c1O	21	11	1	11	6
C=C(C)CC(NCc1ccco1)c1ccc(OC)cc1 (configuration not stated)	5	-3	4	1	-36*
